The record followed here is PubChem BioAssay.

The source made the active and inactive calls. Unless noted, no rule for the calls is given here.

Assay [1] deals with Wnt5a (protein binding on small-molecule microarray). The experiment in a line: small molecules binding Wnt5a protein – biophysical, small-molecule microarray, 635/667 nm fluorescence, primary screen (AID 1142).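 Also: fluorescence read at 667 nm with signal to noise per printed feature.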 Conditions: 635 nm fluorescence, higher = more signal.
Assay [2] in a line: ATP-based viability of Huh7 replicon cells – cell-based, CellTiter-Glo luminescence, basal, 48 h, cytotoxicity control for HCV replication inhibitor project, primary screen (AID 1143).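 Also: Huh7 hepatoma cells carrying a hepatitis C replication reporter with no stimulus; test concentration not given here.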 Conditions: higher = more signal, called active from +8 up or from −8 down.
Assay [3] in a line: Pseudomonas biofilm growth suppression – PAO1 strain, BacTiter-Glo luminescence, LB-PBS, primary screen (AID 1144). The note with it: P. aeruginosa PAO1 biofilm, 12 h, higher = more signal.
Assay [4] is described as follows: basal CRE-LacZ reporter activity in PC12 – cell-based, unstimulated, primary screen (AID 1145). The note with it: no forskolin, luminescence, 4.5 h, higher = more signal, called active from +8 up or from −8 down.
The nature of assay [5]: forskolin-driven CRE-LacZ activity in PC12 – cell-based, CRE-LacZ reporter, forskolin-stimulated, primary screen (AID 1146).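 Also: PC12 cells with 6xCRE LacZ reporter stimulated by forskolin 10 µM; beta-galactosidase reporter signal reflecting CREB driven transcription.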 The note with it: luminescence, 4.5 h, higher = more signal, called active from +8 up or from −8 down.
Assay [6] deals with Streptavidin (Streptomyces avidinii) (UniProt P22629). Put plainly: compounds binding control protein streptavidin – biophysical, small-molecule microarray, 635/667 nm fluorescence, artefact control for SMM compound annotation, primary screen (AID 1147).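 Also: signal reflects streptavidin binding to arrayed compounds as a control protein.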 Conditions: higher = more signal.
Chain of Streptavidin (Streptomyces avidinii) (P22629 whole entry, looked up): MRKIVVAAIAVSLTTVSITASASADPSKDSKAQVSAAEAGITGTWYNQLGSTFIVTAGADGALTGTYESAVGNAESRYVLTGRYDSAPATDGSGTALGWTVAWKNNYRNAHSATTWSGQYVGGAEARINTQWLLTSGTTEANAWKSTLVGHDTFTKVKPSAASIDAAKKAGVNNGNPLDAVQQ
The nature of assay [7]: probe aInhba binding on compound microarray – biochemical, small-molecule microarray, 635/667 nm fluorescence, primary screen (AID 1148).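 Also: score merges 667nm spot fluorescence with signal-to-noise for antibody binding to printed compounds.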 The note with it: higher = more signal.
Assay [8] has as its target Torsin-1A (Homo sapiens) (UniProt O14656). The experiment in a line: TOR1A wild-type binding on microarray – cell lysate, small-molecule microarray, lysate, 635/667 nm, primary screen (AID 1149). The note with it: COS7 hTOR1A-WT lysate, 635 nm fluorescence, higher = more signal.
The target is the same in assay [9]. The experiment in a line: torsin A mutant lysate binding on microarrays – cell lysate, small-molecule microarray, COS7 lysate, 635/667 nm fluorescence, primary screen (AID 1150).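 Also: score pools 667 nm emission and signal to noise measuring lysate protein binding.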 The note with it: COS7 hTOR1A mutant lysate, 635 nm fluorescence, higher = more signal.
In assay [10] the test system is Sonic hedgehog protein (Shh). Put plainly: Sonic hedgehog microarray binding compounds – biochemical, small-molecule microarray, 635/667 nm fluorescence, primary screen (AID 1151).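 Also: Shh protein binding to compounds spotted on small-molecule microarray slides; score combines spot fluorescence intensity with signal-to-noise across triplicate slides.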 The note with it: 635 nm fluorescence, higher = more signal.
Assay [11] is described as follows: optical density shifts of acrAB sulA E. coli – strain DRC41, OD650, 48 h, E. coli filamentation inducer project, primary screen (AID 1152).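 Also: E. coli MC1000 strain DRC41 lacking acrAB efflux pump and sulA.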 The note with it: higher = more signal, called active from +8 up or from −8 down.
Assay [12] is described as follows: probe aLefty1 binding on compound microarray – biochemical, small-molecule microarray, 635/667 nm fluorescence, primary screen (AID 1153).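 Also: score merges spot fluorescence with signal-to-noise ratio from the scanned slide images.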 The note with it: higher = more signal.
Assay [13] can be described thus: plasmodial surface anion channel blockers, osmotic lysis – cell-based, P. falciparum Indochina, OD700, 1 h, primary screen (AID 1154). Conditions: P. falciparum Indochina infected RBC osmotic lysis, higher = more signal, called active from +8 up or from −8 down.
Assay [14] can be described thus: plasmodial surface anion channel blockers, osmotic lysis – cell-based, P. falciparum Indochina, OD700, 2 h, primary screen (AID 1155).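 Also: lysis reports solute entry through the parasite surface anion channel PSAC.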 Conditions: P. falciparum Indochina infected erythrocytes, higher = more signal, called active from +8 up or from −8 down.
Assay [15] is described as follows: changes in parasitized red cell lysis, either direction – P. falciparum Indochina, OD700, 3 h, PSAC antagonist project, primary screen (AID 1156). Conditions: P. falciparum-infected erythrocytes, osmotic lysis, higher = more signal, called active from +8 up or from −8 down.
Assay [16] is described as follows: plasmodial surface anion channel blockers, osmotic lysis – cell-based, P. falciparum Indochina, OD700, 18 h, primary screen (AID 1157). The note with it: P. falciparum Indochina infected erythrocytes, osmotic lysis OD700, 18 h; higher = more signal, called active from +8 up or from −8 down.
The nature of assay [17]: S6 kinase pathway phospho-S6 level changes – cell-based, A549, cytoblot, luminescence, serum-stimulated, primary screen (AID 1158).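 Also: serum-stimulated A549 lung adenocarcinoma cells; signal is phosphorylated S6 detected by cytoblot immunostaining with HRP secondary.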 The note with it: 5 h, higher = more signal.
The target in assay [18] is NADPH oxidase 2 (Homo sapiens) (UniProt P04839). The experiment in a line: compounds shifting NOX2 Amplex Red fluorescence – cell-based, HEK293-NOX2, PMA-stimulated, NOX inhibitor project, primary screen (AID 1159). Also: test concentration not given here. The note with it: 45 min, higher = more signal, called active from +8 up or from −8 down.
Chain of NADPH oxidase 2 (Homo sapiens) (P04839 whole entry, looked up): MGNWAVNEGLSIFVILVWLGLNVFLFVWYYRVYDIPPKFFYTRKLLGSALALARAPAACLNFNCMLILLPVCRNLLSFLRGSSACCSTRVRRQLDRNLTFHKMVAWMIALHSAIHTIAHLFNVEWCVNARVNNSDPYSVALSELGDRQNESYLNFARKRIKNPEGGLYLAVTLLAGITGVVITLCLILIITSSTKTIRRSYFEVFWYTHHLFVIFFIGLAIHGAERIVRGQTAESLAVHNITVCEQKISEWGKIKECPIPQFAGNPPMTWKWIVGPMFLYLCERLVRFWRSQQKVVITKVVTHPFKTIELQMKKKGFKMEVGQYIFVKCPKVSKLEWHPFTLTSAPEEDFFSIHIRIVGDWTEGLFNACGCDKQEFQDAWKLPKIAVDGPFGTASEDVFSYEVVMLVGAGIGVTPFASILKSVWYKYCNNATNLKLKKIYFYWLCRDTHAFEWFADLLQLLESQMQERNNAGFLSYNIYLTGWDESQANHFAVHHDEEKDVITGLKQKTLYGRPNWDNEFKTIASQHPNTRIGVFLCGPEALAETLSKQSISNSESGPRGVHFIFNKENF
Assay [19] addresses NADPH oxidase 4 (Homo sapiens) (UniProt Q9NPH5). The experiment in a line: compounds shifting NOX4 Amplex Red fluorescence – cell-based, HEK293-NOX4, tetracycline-induced, NOX inhibitor project, primary screen (AID 1160). The note with it: HEK293-NOX4, Amplex Red H2O2 fluorescence, 45 min; higher = more signal, called active from +8 up or from −8 down.
Assay [20] concerns the target NADPH oxidase 5 (Homo sapiens) (UniProt Q96PH1). The experiment in a line: compounds shifting NOX5 Amplex Red fluorescence – cell-based, HEK293-NOX5, NOX inhibitor project, primary screen (AID 1161). The note with it: HEK293-NOX5, ionomycin, 45 min, higher = more signal.

Chain of Torsin-1A (Homo sapiens) (O14656 whole entry, looked up): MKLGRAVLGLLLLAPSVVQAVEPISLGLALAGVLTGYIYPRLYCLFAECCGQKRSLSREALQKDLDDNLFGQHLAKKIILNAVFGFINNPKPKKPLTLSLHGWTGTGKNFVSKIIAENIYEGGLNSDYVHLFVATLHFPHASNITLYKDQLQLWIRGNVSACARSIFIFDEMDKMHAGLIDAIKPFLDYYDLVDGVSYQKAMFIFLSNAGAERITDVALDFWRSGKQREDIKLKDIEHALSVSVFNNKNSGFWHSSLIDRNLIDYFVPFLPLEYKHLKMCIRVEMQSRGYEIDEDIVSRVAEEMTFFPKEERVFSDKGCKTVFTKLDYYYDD
Chain of NADPH oxidase 5 (Homo sapiens) (Q96PH1 whole entry, looked up): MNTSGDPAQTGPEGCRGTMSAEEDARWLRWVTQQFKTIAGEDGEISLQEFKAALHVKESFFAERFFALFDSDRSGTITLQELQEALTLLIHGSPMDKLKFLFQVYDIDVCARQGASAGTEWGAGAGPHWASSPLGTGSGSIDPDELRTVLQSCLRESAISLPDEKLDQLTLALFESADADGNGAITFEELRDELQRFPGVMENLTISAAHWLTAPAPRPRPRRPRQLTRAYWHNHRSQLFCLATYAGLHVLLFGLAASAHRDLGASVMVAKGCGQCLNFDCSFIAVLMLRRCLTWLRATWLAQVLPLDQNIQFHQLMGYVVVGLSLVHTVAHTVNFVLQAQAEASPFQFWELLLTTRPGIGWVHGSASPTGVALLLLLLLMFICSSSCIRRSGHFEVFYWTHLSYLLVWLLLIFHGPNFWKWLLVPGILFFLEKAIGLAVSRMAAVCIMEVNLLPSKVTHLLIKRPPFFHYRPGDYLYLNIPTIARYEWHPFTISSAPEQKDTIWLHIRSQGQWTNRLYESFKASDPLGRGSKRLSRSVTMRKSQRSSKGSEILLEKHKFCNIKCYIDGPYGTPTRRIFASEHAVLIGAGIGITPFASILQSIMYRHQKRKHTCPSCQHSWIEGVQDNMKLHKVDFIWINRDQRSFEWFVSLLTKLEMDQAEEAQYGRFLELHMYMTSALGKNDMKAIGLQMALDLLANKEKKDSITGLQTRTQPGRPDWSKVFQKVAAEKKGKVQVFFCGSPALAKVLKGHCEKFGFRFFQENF
Chain of NADPH oxidase 4 (Homo sapiens) (Q9NPH5 whole entry, looked up): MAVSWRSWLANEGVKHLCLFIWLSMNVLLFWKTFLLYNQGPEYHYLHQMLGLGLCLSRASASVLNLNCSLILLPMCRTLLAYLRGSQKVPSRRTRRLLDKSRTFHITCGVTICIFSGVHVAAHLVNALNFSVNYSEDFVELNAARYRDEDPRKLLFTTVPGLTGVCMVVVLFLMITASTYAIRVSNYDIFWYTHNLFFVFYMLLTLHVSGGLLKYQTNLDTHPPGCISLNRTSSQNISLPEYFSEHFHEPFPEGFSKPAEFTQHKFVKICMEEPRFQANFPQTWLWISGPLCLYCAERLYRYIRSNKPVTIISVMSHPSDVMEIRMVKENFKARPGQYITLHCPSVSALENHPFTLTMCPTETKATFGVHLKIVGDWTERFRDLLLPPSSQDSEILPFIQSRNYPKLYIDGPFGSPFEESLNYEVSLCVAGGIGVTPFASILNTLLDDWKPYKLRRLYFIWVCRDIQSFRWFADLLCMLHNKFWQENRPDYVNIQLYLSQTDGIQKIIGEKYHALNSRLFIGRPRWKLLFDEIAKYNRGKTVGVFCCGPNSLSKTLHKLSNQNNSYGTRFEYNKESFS

Turning to `CCOC(=O)[C@H]1C/C=C/C[C@H](C(=O)OCC)C(=O)O[C@H]2[C@@H](OC)O[C@H](CO)[C@@H](OC(=O)c3c(OC)cccc3OC)[C@@H]2OC1=O`, the composite z-score in assay [1] is 0.172; in [6], 0.475; in assay [7] it was -0.0501; with Torsin-1A (Homo sapiens) [8] it was 0.292; in the assay with Torsin-1A (Homo sapiens) [9] it was 0.209; in assay [10], 1.44. The compound also gave a composite z-score in assay [12] of 0.446. For the same compound, the z-score was -4.57 (inactive) in [2]; 0.0437 (inactive) in assay [3]; 0.0816 (inactive) in [4]; 1.33 (inactive) in [5]; -0.664 (inactive) in assay [11]; 13.5 (active) in assay [13]. Besides, the z-score in assay [14] is 2.34 (inactive); in [15], -0.083 (inactive); in assay [16], 1.2 (inactive); in [17] it was 0.122; in [18], -3.32 (inactive); in assay [19] it was -0.754 (inactive). The z-score in assay [20] is -3.76.

In the case of `C=CCOC(=O)[C@H]1[C@@H]2C(=O)O[C@@H](c3ccccc3)[C@@H](c3ccccc3)N2[C@@H](c2ccc(OCCOC(=O)[C@H]3C[C@H]4C(=O)N[C@@H](CCCCNC(C)=O)C(=O)N4[C@H]3c3cccc(OCCO)c3)cc2)[C@]12C(=O)Nc1ccccc12`, the composite z-score in assay [1] is 0.791; in assay [6], -0.365; in [7] it was -0.21; in the assay with Torsin-1A (Homo sapiens) [8] it was 0.983; with Torsin-1A (Homo sapiens) [9] it was 0.934; in [10], 2.07. This compound displayed a composite z-score in assay [12] of 0.179. In addition, the z-score was -1.1 (inactive) in [2]; -0.292 (inactive) in assay [3]; -1.08 (inactive) in [4]; -0.908 (inactive) in [5]; -0.0842 (inactive) in [11]; 3.6 (inactive) in assay [13]. Further, the z-score was 1.52 (inactive) in assay [14]; 3.95 (inactive) in assay [15]; 1.01 (inactive) in [16]; -0.116 in [17]; 2.19 (inactive) in assay [18]; 1.93 (inactive) in assay [19]. In addition, the z-score in assay [20] stood at 0.8.

`CC(C)C[C@@H]1NC(=O)[C@@H]2C[C@H](C(=O)O)[C@H](c3cccc(OCCO)c3)N2C1=O`: the composite z-score in assay [1] was 0.64; in assay [6], -0.811; in [7] it was -0.209; with Torsin-1A (Homo sapiens) [8], 0.198; with Torsin-1A (Homo sapiens) [9], 1.09; in [10] it was 0.188. In [12], this compound displayed a composite z-score of -0.0966. The z-score was -1.07 (inactive) in assay [2]; 0.133 (inactive) in assay [3]; 0.826 (inactive) in assay [4]; 1.41 (inactive) in assay [5]; 0.649 (inactive) in assay [11]; 3.95 (inactive) in assay [13]. The z-score in assay [14] is 0.373 (inactive); in assay [15] it was -0.917 (inactive); in assay [16], 0.0571 (inactive); in [17], -0.129; in assay [18], 1.34 (inactive); in [19], 0.663 (inactive). In addition, in assay [20], the z-score was determined as 2.01.

`C=CCC(OC(C)=O)[C@@H]1[C@@H](N(Cc2ccc(-c3ccccc3)cc2)C(=O)c2ccc(-c3ccccc3)cc2)c2cc(OCCCO)ccc2N1C(=O)Cc1ccc2ccccc2c1` (stereo not given in full): the composite z-score in assay [1] is 0.102; in [6], 0.497; in assay [7], 0.0051; in the assay with Torsin-1A (Homo sapiens) [8], -0.395; with Torsin-1A (Homo sapiens) [9], 0.42; in [10] it was 0.523. For the same compound, the composite z-score in assay [12] is 0.155. For the same compound, the z-score is 0.315 (inactive) in [2]; -0.0138 (inactive) in assay [3]; 0.208 (inactive) in assay [4]; 0.411 (inactive) in assay [5]; -0.706 (inactive) in [11]; 0.05 (inactive) in [13]. Further, the z-score in [14] was 0.129 (inactive); in assay [15] it was -0.472 (inactive); in assay [16] it was 0.408 (inactive); in assay [17], -0.309; in assay [18], 0.795 (inactive); in assay [19], 1 (inactive). Moreover, the z-score in [20] was 0.532.
